Fam108B counter: counter-screen for RBBP9 inhibitors: inhibitors of mouse Fam108B; recombinant Fam108B, FP-Rh probe fluorescence polarization; inhibition, % at 9.51 µM; 300,000 compounds, 0.33% hits;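 active = inhibition above the screen mean inhibition plus 3 SD, computed separately per campaign, cut at about 18% in these data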;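 note: inhibitors lower polarization as less probe binds the enzyme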
SIAE primary: blocks human sialic acid acetylesterase. Q9HAT2. SIAE FP-Rh probe binding, fluorescence polarization. inhibition, % at 9.66 µM. 370,000 compounds, 0.69% hits. AID 1053197;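 active = inhibition above a cutoff: mean of compounds within the control limits plus 3 SD of those, cut at about 17% in these data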;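 note: 0% = plate median of compound wells and 100% = probe without SIAE protein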
TCR-CD3 inh: inhibitors of human TCR-CD3 interaction | TAMRA-labeled TCR probe fluorescence, biochemical | inhibition, % at 9.4 µM | 360,000 compounds, 0.37% hits | AID 651800; in the data active = inhibition above about 19%;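 note: recombinant mutant TCR 2C K166C tagged with TAMRA read by polarization; 0% = receptor in buffer alone and 100% = receptor with positive control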
PRMT1 inh: inhibitors of human PRMT1; Q99873; recombinant PRMT1, activity-based probe fluorescence polarization; inhibition, % at 2.79 µM; 370,000 compounds, 1.3% hits; AID 652257;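 active = inhibition above about 21% made by adding two undisclosed values, limit read from the data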
Target sequence (Q99873 whole entry, looked up): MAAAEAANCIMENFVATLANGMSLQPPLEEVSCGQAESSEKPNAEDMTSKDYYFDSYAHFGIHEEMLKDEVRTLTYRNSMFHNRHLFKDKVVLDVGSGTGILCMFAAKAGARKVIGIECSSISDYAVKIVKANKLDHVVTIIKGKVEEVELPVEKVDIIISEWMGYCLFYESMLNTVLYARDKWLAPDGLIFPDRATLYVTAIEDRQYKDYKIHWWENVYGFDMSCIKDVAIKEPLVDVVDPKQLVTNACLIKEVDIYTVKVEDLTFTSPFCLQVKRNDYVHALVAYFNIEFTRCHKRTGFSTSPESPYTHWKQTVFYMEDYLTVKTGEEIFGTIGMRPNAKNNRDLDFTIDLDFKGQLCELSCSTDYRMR
PAD4 FP inh: PAD4 (human) enzyme inhibition | Q9UM07 | recombinant PAD4, RCA probe fluorescence polarization | inhibition, % at 6.36 µM | 330,000 compounds, 0.41% hits | AID 485272;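 active = percent inhibition above a cutoff equal to the mean of all tested compounds plus 3 SD, cut at about 15% in these data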;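 note: 0% = PAD4 with RCA probe and DMSO and 100% = probe without PAD4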
PME-1 inh: PME-1 (human) inhibition; Q9Y570; recombinant PME-1, FP-Rh probe fluorescence polarization; inhibition, % at 5.9 µM; 320,000 compounds, 0.53% hits;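 active = inhibition above the campaign mean of all compounds plus 3 SD, cut at about 26% in these data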;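 note: competitive labeling of PME-1 active site by serine hydrolase directed probe; 0% = PME-1 with DMSO and 100% = wells lacking PME-1 enzyme; inhibitors block probe labeling so polarization falls and inhibition rises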
PRMT1 confirm: PRMT1 (human) inhibition, FP confirmation; recombinant His-PRMT1, activity-based probe fluorescence polarization; inhibition, % at 2.79 µM; shares compounds with PRMT1 inh; 3,300 compounds, 42% hits;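 active = mean inhibition across replicates above the hit cutoff derived for the earlier primary screen, cut at about 22% in these data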
The depositor's hits bear a star; · = no result shown. Only some compounds are listed: those with a hit (about 2.6% of all), similar ones and a draw of the others.

SMILES	Fam108B counter	SIAE primary	TCR-CD3 inh	PRMT1 inh	PAD4 FP inh	PME-1 inh	PRMT1 confirm
C[C@H]1[C@@H](OC(=O)NC2CCCCC2)CC[C@@]23CCCN2C(=O)CCC[C@@H]13	·	4.0	·	3.5	·	·	·
N#Cc1ccc2sn(-c3ccccc3)c(=O)c2c1	·	5.0	1.6	87.5*	·	·	98.4*
CC(C)COC(=O)NCC12C=CC(O1)C1C(=O)N(c3ccc(Cl)cc3)C(=O)C12 (centres undefined)	-1.4	-0.1	-2.0	37.4*	0.9	2.6	33.3*
COCCNC(=S)N(C)[C@H]1C[C@H]2c3[nH]c4c(-c5ccc6c(c5)OCO6)cccc4c3CCN2C[C@H]1[C@H](C)O	·	1.9	·	3.1	·	·	·
COc1ccc(CN2C(=O)c3cccnc3C2Nc2ccc(OC)c(Cl)c2)cc1 (centres undefined)	6.2	3.0	6.2	0.5	-0.3	5.7	·
Cc1cc(=O)c2c(o1)C(=O)c1occc1C2=O	·	4.9	8.5	36.0*	·	·	26.1*
O=C1N=C(N2C=CC(=C3C=CNC=C3)C=C2)/C(=C/N=NC(=O)c2ccccc2O)S1	13.1	13.4	18.4	39.5*	2.2	2.1	23.1*
CC(C)(C)C(=O)NCC12C=CC(O1)C1C(=O)N(c3ccccc3)C(=O)C12 (centres undefined)	3.0	-0.5	-2.9	80.7*	2.5	-3.6	56.0*
Cc1[nH]n(-c2ccccc2)c(=O)c1C(=O)c1ccc([N+](=O)[O-])cc1	-2.6	11.5	-2.3	1.6	-18.9	-1.8	·
O=C(NCCc1ccc(F)cc1)c1ccc(Sc2ccccc2Cl)c([N+](=O)[O-])c1	·	4.5	·	7.1	·	·	·
CC(Sc1nnc(C2CC2)n1C1CC1)C(=O)Nc1cccc(S(=O)(=O)N(C)C)c1 (centres undefined)	·	6.4	5.4	36.9*	1.7	11.5	-0.1
COc1cc(CNc2ccc3[nH]c(=O)[nH]c3c2)cc(Br)c1OCC(=O)NC(C)(C)C	4.4	1.9	-7.5	25.4*	-6.0	13.8	11.8
S=C(Nc1ccccc1Br)OCCN1CCCC12CCC(c1ccccc1)CC2 (centres undefined)	·	-3.6	·	34.6*	·	·	31.4*
CCC(=O)Oc1ccc2c(c1)O/C(=C\c1ccco1)C2=O	0.7	2.2	-1.2	63.4*	0.9	-2.5	19.7
O=C(CSc1nc(-c2ccc(Cl)cc2)[nH]c(=O)n1)Nc1cccc(Cl)c1	-15.7	-29.1	0.1	50.7*	1.2	-9.3	0.4
O=C(CSC(=O)c1ccccc1)Nc1ccccc1F	·	7.8	1.4	29.4*	9.6	·	25.9*
Cc1ccc(NC(=O)Cn2c(O)c(N=NS(=O)(=O)c3ccc(C)cc3)c3ccccc32)cc1	-1.7	-2.0	3.5	29.4*	-3.6	-2.8	23.0*
C=CCN(CC#Cc1ccccc1)CC=C	·	-0.1	·	-7.0	·	·	·
Cc1ccc(SSc2cc(C)ccc2N)c(N)c1	5.8	8.0	8.6	69.8*	6.1	4.9	86.9*
Cc1ccc(N2C(=O)C3C4C=CC(CNC(=S)N5CCN(c6ccccn6)CC5)(O4)C3C2=O)cc1 (centres undefined)	-0.3	2.7	-0.8	56.7*	-3.9	-0.3	47.8*
Cn1nnnc1Sc1ncnc2scc(-c3cnc(N)nc3)c12	·	-0.8	·	-1.6	·	·	·
CCOC(=O)c1c(/N=C/c2cc([N+](=O)[O-])ccc2O)sc(C)c1C	0.1	-11.9	-29.2	29.1*	-8.9	-4.8	-1.6
COc1ccc(O)c(/C=c2/sc3nc4cc(C)c(C)cc4n3c2=O)c1	·	-58.5	5.7	39.5*	·	·	69.5*
COc1cc(OC)c(C2CC(=O)N3CN(c4ccccc4)CSC3=C2C#N)cc1OC (centres undefined)	2.2	4.7	1.3	51.9*	-3.0	6.2	26.4*
Cc1c(C)c2cc(Cl)c(O)c(CN(C)C)c2oc1=O	2.1	-2.6	-9.4	3.5	-2.3	0.3	·
SMILES	Fam108B counter	SIAE primary	TCR-CD3 inh	PRMT1 inh	PAD4 FP inh	PME-1 inh	PRMT1 confirm
O=C(COc1ccccc1)NC(=S)Nc1ccc(Br)cn1	6.0	6.2	-4.6	30.8*	3.3	-6.8	3.0
CC1=NN(c2ccccc2)C(=O)C1N=Nc1ccc(C)cc1 (centres undefined)	-2.1	·	·	·	-0.2	-1.8	·
COc1ccc(C(=O)CSc2nnc(-c3ccc(C(C)(C)C)cc3)n2C)cc1	·	1.6	·	-0.8	·	·	·
Cc1ccc(CN2CCCCC(NC(=O)c3cccc(C(F)(F)F)c3)C2=O)cc1 (centres undefined)	·	-4.8	·	-3.1	·	·	·
O=C(c1ccc(Cl)cc1)N1CCN(c2ccccn2)CC1	·	-0.8	·	-0.3	·	·	·
COc1ccc(C(=O)NN2C(=O)C3C4C=CC(O4)C3C2=O)cc1 (centres undefined)	-4.5	-0.3	3.9	48.6*	-3.9	-3.3	11.4
Cc1ccc(C2CC(=O)N3CN(Cc4ccco4)CSC3=C2C#N)cc1 (centres undefined)	3.9	0.8	-0.8	39.2*	1.8	-1.4	4.0
Cc1ccc(NC(=O)Cc2ccc(OC(F)F)cc2)c(S(=O)(=O)N2CCOCC2)c1	·	-1.2	·	3.4	·	·	·
Cc1ccccc1C(=O)NNc1ccc(-c2csnn2)cc1	1.3	-2.1	-5.4	26.6*	0.2	-3.0	6.5
CCOC(=O)Cc1nc(N2CCN(CCO)CC2)c2c(C)c(C(=O)OCC)sc2n1	·	1.3	·	4.4	·	·	·
COC(=O)c1ccc(-c2ccc(C(c3c(C)[nH][nH]c3=O)c3c(C)[nH][nH]c3=O)o2)cc1	-0.5	8.7	0.3	10.6	-7.6	0.1	·
O=C(C1=C(O)C(=O)N(c2nccs2)C1c1ccccc1)c1cc2ccccc2o1 (centres undefined)	-3.1	3.0	-11.8	91.9*	-45.1	-4.8	131.5*
NS(=O)(=O)c1ccc(NC(=S)NC2CCCC2)cc1	4.2	3.8	7.4	34.3*	-2.3	-5.2	19.5
CCOC(=O)[C@]12CCCC3=C1N(CCC3)C(=O)[C@@H](CC(=O)NCCCCc1ccccc1)C2	·	6.3	·	-3.4	·	·	·
CN(/N=C/c1ccccc1O)C(=S)c1ccccc1	-2.5	-2.3	-3.7	-1.3	0.0	-2.4	·
Oc1c(C=C2N=c3ccccc3=N2)sc(=S)n1C1CCCC1	-3.5	-1.4	1.0	8.0	-1.8	5.0	·
CCCCCCNC(=O)C1CSCCS(=O)(=O)N1Cc1ccccc1 (centres undefined)	·	-2.1	·	-4.1	·	·	·
Cc1ccccc1C1C(C#N)=C(N)N(N(C)C)C2=C1C(=O)CC(C)(C)C2 (centres undefined)	2.9	3.6	-0.5	-1.0	5.7	0.2	·
Cc1ccc(N2C(=O)C3C4C=CC(CNC(=S)Nc5cccc(Cl)c5)(O4)C3C2=O)cc1 (centres undefined)	-9.6	1.6	-1.5	90.0*	-3.3	3.4	52.7*
